# High-throughput results as filed in PubChem BioAssay.
# DSG3 Ab inh = inhibitors of pemphigus antibody binding to human desmoglein-3 | P32926 | DSG3-coupled beads, scFv-anti-DSG3-GFP binding, flow cytometry; stronger effect = lower value | binding (percent of control), % at 10 µM | hit rate 0.48% among 310,000 | AID 588358;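 active means binding more than 3 SD below its plate's average and above zero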
# JMJD2C inh = inhibitors of human GASC-1 (JMJD2C) demethylase | Q9H3R0 | hit rate 0.069% among 330,000 | AID 2099 | inhibition, % at 2.35 µM | GST-JMJD2C(1-420) H3K9me3 demethylation, DELFIA europium;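 active means more than half of a compound's replicate wells show inhibition beyond 50%, single wells judged on their own value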;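 further: signal counts dimethyl H3K9 product captured on neutravidin plate; 0% = median of DMSO wells and 100% = 0.3 times that DMSO median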
# GRK2 aptamer HTS = blocks RNA aptamer binding to human GRK2. P25098. bead flow cytometry, FAM-aptamer displacement from GRK2. inhibition of aptamer binding, % at 10 µM. hit rate 0.59% among 330,000. AID 488847;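 active means inhibition of aptamer binding above 40%, roughly 3 SD of noise, on plates passing a quality check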;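 further: median bead fluorescence of bound FAM aptamer so fluorescent compounds give negative values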
# VLA-4 inh = inhibition in a human VLA-4 binding assay; AID 2557; hit rate 0.2% among 330,000; inhibition, % (about 7 µM as worked out from the volumes in the protocol); VLA-4 expressing cells, ligand binding flow cytometry; P13612; in the data active means inhibition above about 50%
# Target sequence (P13612 whole entry, looked up): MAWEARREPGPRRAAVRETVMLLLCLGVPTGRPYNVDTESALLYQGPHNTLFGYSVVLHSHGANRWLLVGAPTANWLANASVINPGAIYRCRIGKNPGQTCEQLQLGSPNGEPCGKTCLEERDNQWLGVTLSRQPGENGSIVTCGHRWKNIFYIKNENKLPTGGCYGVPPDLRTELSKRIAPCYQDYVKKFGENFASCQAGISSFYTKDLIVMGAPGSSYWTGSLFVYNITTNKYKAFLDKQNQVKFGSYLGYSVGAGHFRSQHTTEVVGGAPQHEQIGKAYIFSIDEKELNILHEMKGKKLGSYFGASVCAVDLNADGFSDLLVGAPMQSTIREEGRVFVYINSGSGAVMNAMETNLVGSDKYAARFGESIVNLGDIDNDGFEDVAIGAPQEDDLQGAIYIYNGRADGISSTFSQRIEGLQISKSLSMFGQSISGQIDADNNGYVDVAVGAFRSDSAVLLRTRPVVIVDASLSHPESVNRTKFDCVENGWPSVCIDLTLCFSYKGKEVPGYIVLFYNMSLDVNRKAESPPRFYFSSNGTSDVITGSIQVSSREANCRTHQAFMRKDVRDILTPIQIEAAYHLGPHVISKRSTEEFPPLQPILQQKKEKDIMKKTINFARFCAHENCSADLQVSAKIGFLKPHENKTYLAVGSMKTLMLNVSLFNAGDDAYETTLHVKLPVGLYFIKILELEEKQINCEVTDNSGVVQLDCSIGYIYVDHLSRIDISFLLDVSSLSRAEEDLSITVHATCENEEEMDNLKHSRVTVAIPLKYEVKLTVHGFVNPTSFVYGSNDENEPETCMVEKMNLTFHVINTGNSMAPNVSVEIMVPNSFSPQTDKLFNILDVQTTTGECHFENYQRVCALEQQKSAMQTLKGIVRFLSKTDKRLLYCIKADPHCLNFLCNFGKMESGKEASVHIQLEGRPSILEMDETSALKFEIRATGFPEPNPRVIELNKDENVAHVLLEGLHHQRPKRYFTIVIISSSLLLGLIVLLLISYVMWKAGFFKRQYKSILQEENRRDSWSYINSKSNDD
# PREPL inh = inhibits the human prolyl oligopeptidase-like enzyme; hit rate 0.68% among 320,000; Q4J6C6; inhibition, % at 5.96 µM; recombinant PREPL, fluorescence polarization activity-based probe; in the data active means inhibition above about 43%;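 further: 0% = enzyme with DMSO and 100% = wells lacking enzyme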
# The depositor's hits bear a star; i = inactive; u = inconclusive; x = no result shown. Most compounds without a hit are left out; they make up all but 1.6% or so of the library.
SMILES,DSG3 Ab inh,JMJD2C inh,GRK2 aptamer HTS,VLA-4 inh,PREPL inh
CCC(CC)c1nnc(NC(=O)c2ccc3ccccc3n2)s1,13*,1,0,14,-8
COc1ccc(/C=N/n2cnnc2)cc1COc1ccccn1,102,u,3,3,3
CN(CC(=O)Nc1cccc(F)c1)C(=O)CN1c2cccc3cccc(c23)S1(=O)=O,89,4,0,11,15
Cc1csc(C(=O)O)c1NC(=O)c1cccc([N+](=O)[O-])c1,43*,2,2,26,-6
CCCN1CCC(Oc2cccc(C(=O)NCCc3ccccc3)c2)CC1,108,6,0,-1,10
COc1ccc(N=c2oc3ccccc3cc2C(=O)Nc2ccccn2)cc1OC,x,-26,72*,-1,6
CNS(=O)(=O)c1cccc(C(=O)OCC(=O)NC2CCCC2)c1,87,-6,3,1,19
O=C(O)c1cccc(-n2cccc2/C=C2/NC(=O)N(c3ccc(Cl)cc3)C2=O)c1,41*,x,x,x,x
CC(=O)Nc1ccccc1C(=O)C(=O)Nc1cccc(C(=O)NCc2ccc(C)cc2)c1,x,10,1,17,-1
CN(C)c1ccc(N=Cc2nc(-c3ccccc3)oc2OC(=O)c2ccccc2)cc1,113,77*,0,14,21
Cc1ccc(NC(=O)CCC(=O)N/N=C/c2ccccc2O)cc1,105,6,2,2,-3
C/C(=N\NC(=O)Cc1ccccc1)c1cccs1,78*,5,2,7,12
Cc1nc(N2CCN(C(=O)c3ccco3)CC2)c2c3c(sc2n1)CC(C)CC3 (stereo not drawn),99,-5,0,0,10
CCc1nnc(NC(=O)c2oc3ccc(Br)cc3c2C)s1,95,3,0,2,-6
COc1ccc2[nH]c3c(c2c1)CCN1C(=O)C(CC(=O)NC(C)(C)C)C[C@H](C(=O)N(C(C)C)C(C)C)[C@@]31C (stereo partly drawn),103,x,2,x,x
COC(=O)CNc1c(-c2ccccc2)nc2ccc(Br)cn12,98,-11,0,-2,14
COc1ccc(S(N)(=O)=O)cc1C(=O)NC1CCCc2ccccc21 (stereo not drawn),-38*,15,0,-8,-4
COc1ccc(C(=O)O/N=C(/c2ccccc2)c2ccncc2)cc1,101,3,2,2,87*
O=C(NCCCCCCNC(=O)OCc1ccccc1)OCc1ccccc1,6.8*,x,x,x,x
CCOc1cc(/C=C(/C#N)c2nc3ccccc3[nH]2)ccc1OCc1ccc(C(=O)O)o1,101,-16,16,31,59*
CCc1ccc(/C=C(\Cl)c2nc3cc(Cl)ccc3c(=O)[nH]2)cc1,x,-29,0,-21,7
O=C(O)c1cccc(-n2cccc2/C=C2\SC(=O)N(Cc3ccccc3F)C2=O)c1,77,3,45*,-20,-3
Cc1ccc(N2C(=O)/C(=C/c3cccnc3)SC2=S)cc1,88*,5,1,3,-7
O=c1oc(-c2cccnc2)nc2ccccc12,77*,u,3,19,-2
COCc1cc(C)nc(N/N=C/c2ccc(-c3cc(C(=O)O)ccc3Cl)o2)c1C#N,x,-14,2,-1,6
SMILES,DSG3 Ab inh,JMJD2C inh,GRK2 aptamer HTS,VLA-4 inh,PREPL inh
Cc1ccc(C(=O)Nc2c(C)n(C)n(-c3ccccc3)c2=O)cc1,101,-2,1,10,-2
CCC(C)CCN1C(N(C)C)=NC[C@@H]1Cc1ccccc1 (stereo partly drawn),105,-4,0,37,-2
Cc1cc(=O)n(Nc2ccccc2)c(O)c1C#N,64*,x,x,x,x
CC(=O)c1c(C(C)=O)c(C)n(NC(=O)c2ccncc2)c1C,94,32,1,-3,3
CCOc1ccc(NC(=O)CSc2nc3c([nH]c4ccccc43)c(=O)n2C)cc1,104,13,1,13,10
NS(=O)(=O)c1ccc(NC(=O)c2cc(-c3cccs3)nc3ccccc23)cc1,36*,3,13,-14,-2
Cc1cc2nc3c(=O)[nH]c(=O)[nH]c3nc2c([N+](=O)[O-])c1N,35*,x,x,x,x
Cn1cccc1/C=N\NC(=O)C1COc2ccc(C(C)(C)C)cc2O1 (stereo not drawn),24*,6,3,28,24
CCCCN(C)CC(O)Cn1cc(/C=C/C(=O)c2ccc(C)cc2)c2ccccc21 (stereo not drawn),92,14,0,31,45*
COC(=O)/C(C#N)=C/c1ccc(-c2ccc(S(N)(=O)=O)cc2)o1,105,2,0,5,6
O=C(c1ccccc1)N1N=C(c2ccccc2)CC1c1ccccc1[N+](=O)[O-] (stereo not drawn),105,2,0,-3,8
CCOc1ccc(N2CSC(=S)N(c3ccc(OCC)cc3)C2)cc1,76*,7,0,3,3
Cn1nccc1C(=O)Nc1cc(Cl)ccc1Cl,102,8,1,3,6
COc1ccc(/C=C(\C#N)C(=O)OCC(=O)NC2CC2)cc1,58*,-43,0,8,-4
COc1ccc(N=CC2=C(Nc3ccc(OC)cc3)c3c(C)nn(-c4ccccn4)c3CC2)cc1,x,x,5,-46,72*
O=C(O)CCCN1C(=O)/C(=C\c2ccc(-c3nc4ccccc4s3)o2)SC1=S,74*,3,13,-4,6
COCCN(C(=O)COC(=O)c1cc2c(s1)CCC2)c1c(N)n(Cc2ccccc2)c(=O)[nH]c1=O,90,8,98*,3,5
C#CCOCCOCCOCCNc1nc(N2CCOCC2)nc(N2CCN(C(=O)CCCCCCCCCCNC(=O)[C@@H]([C@H](C)O)n3cc(C)nn3)CC2)n1,103,5,3,6,2
